# Compounds without any hit were thinned out: in the full panel of roughly 79,000, 15% have a hit. Active and inactive are the calls of the source. No stated cut-off is given here; in the data, active means growth inhibition above about 70%; inactive means the rest.
# Assay: NCI Yeast Anticancer Drug Screen. Data for the mec2-1 strain (AID 157)
# Conditions: S. cerevisiae mec2-1 strain, at 50.0 µM, stronger effect = higher value
# Outline: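 Using mec2-1 yeast: add compound, measure growth, express inhibition versus vehicle-treated cultures.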
row,Compound,growth inhibition
1,CC12CCc3ccccc3C1=NNC(=O)C2 (configuration not stated),-7.55% (inactive)
2,CC(CNC(N)=O)(CNC(N)=O)c1ccccc1,-9.05% (inactive)
3,C(=C\c1ccccc1)/Cn1nc(-c2ccccc2)nc1-c1cnccn1,-24% (inactive)
4,O=C(CCCC(=O)N/N=C/c1ccc(Cl)cc1)N/N=C\c1ccc(Cl)cc1,-9.9% (inactive)
5,CCCC(O)C(C)N (configuration not stated),-3.1% (inactive)
6,N#CC(C#N)=C(N)/C(C#N)=C/c1ccc2[nH]ccc2c1,6.95% (inactive)
7,Nc1ccc(OCC(O)CN2CCN(c3ccccc3)CC2)cc1 (configuration not stated),4.15% (inactive)
8,O=COCCO,-5.6% (inactive)
9,COc1cccc(C2c3cc4c(cc3OC(N3CCCC3)C2C)OCO4)c1O (configuration not stated),-18.6% (inactive)
10,O=c1[nH]cnc2c(C3OC(CO)C(O)C3O)[nH]nc12 (configuration not stated),-34.7% (inactive)
11,Cn1nc(-c2ccccc2)c(C(=O)/C=C/c2ccc(F)cc2)c(N2CCOCC2)c1=O,-34% (inactive)
12,O=C1N=C(c2ccccc2)C(c2ccccc2)N1 (configuration not stated),23.1% (inactive)

# Assay: NCI Yeast Anticancer Drug Screen. Data for the sgs1 mgt1 strain (AID 161);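 further: 0% = growth of cultures given vehicle only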
# Conditions: S. cerevisiae sgs1 mgt1 strain, at 50.0 µM, stronger effect = higher value
# Outline: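 Percent growth inhibition was derived by comparing compound-exposed mutant yeast with vehicle-exposed cultures. The strain carries alterations in DNA damage repair.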
row,Compound,growth inhibition
1,CC(=O)Nc1cc(OC(C)=O)nc2c1CCC2,-5.5% (inactive)
2,COc1ccc(/C=C2/SC(=Nc3ccccc3)N(NC(=O)Cc3ccccc3)C2=O)c(OC)c1,7.45% (inactive)
3,CCOc1c(OC)ccc(/C(C)=N\O)c1OCC,4.8% (inactive)
4,CCCCCCCSSCCCCCCC,-3.55% (inactive)
5,CCc1occc(=O)c1O,-1.75% (inactive)
6,CC(=O)Nc1ccc(NC(=O)Nc2cccc(Cl)c2C)cc1,3.05% (inactive)
7,C=C(C)CN(Cc1ccccc1)C1CCCCCCC1,-14.8% (inactive)
8,Nc1ccc(N)c2cc(S(=O)(=O)O)ccc12,-5.1% (inactive)
9,O=C(O)c1c(Br)c(Br)c(Br)c(Br)c1C(=O)Nc1cc([N+](=O)[O-])ccc1O,8.9% (inactive)
10,CC(=O)c1ccc2c(c1)-c1ccccc1C(=O)C2=O,10.3% (inactive)
11,Cc1nc2c(c(-c3ccc(Cl)cc3)n1)Cc1c(ccc3ccccc13)O2,-9.2% (inactive)
12,CC(=O)Nc1ccc2c(c1)Cc1cc(NC(C)=O)c(Cl)cc1-2,-1.45% (inactive)
13,C=CC(C)(CCC=C(C)C)OC(C)=O (configuration not stated),14.7% (inactive)
14,C[n+]1cccc(/C=C/c2ccc3cccc(O)c3n2)c1,-12.7% (inactive)
15,CC1CCC(CCBr)CC1 (configuration not stated),5.15% (inactive)
16,COc1ccc(COc2ccc([N+](=O)[O-])cc2)cc1,-4.45% (inactive)
17,CN(C)/C=C(/N=C(C#N)C#N)C1OCCO1,-2.55% (inactive)
18,CCCCCCOC(=O)/C=C1/OC(=O)c2ccccc21,2.15% (inactive)
19,CC1C=CC(C)c2c(-c3ccccc3)oc(-c3ccccc3)c21 (configuration not stated),-1.5% (inactive)
20,CC(C)(C)c1ccc(SCC#CCOc2ccc(Cl)cc2)cc1,-4.8% (inactive)

row,Compound,growth inhibition
1,COc1cc(/C=C/c2ccc([N+](=O)[O-])cc2[N+](=O)[O-])ccc1O,28.6% (inactive)
2,CC12CCC(/C(=N/O)C1=O)C2(C)C (configuration not stated),1.1% (inactive)
3,O=C(O)c1cc(-c2ccccc2Cl)nc2cc3ccccc3cc12,4.45% (inactive)
4,CCOC(=O)c1ccc(NC(=S)NCc2cccnc2)cc1,24.6% (inactive)
5,Cc1ccc(/C=N/NS(=O)(=O)c2ccc(/C=C3\NC(=O)NC3=O)cc2)cc1,-31.4% (inactive)
6,CC(=Nc1ccc(Cl)c(Cl)c1)c1ccncc1,-58% (inactive)
7,CCCCCCCCCCCCCCCCCCCOc1ccc(OCCCCCCCC)cc1,17.6% (inactive)
8,COc1cc(OC)c2nccc(NCCCN(C)C)c2c1[N+](=O)[O-],5.75% (inactive)
9,CC12CCc3ccccc3C1=NNC(=O)C2 (configuration not stated),19.6% (inactive)
10,CC(CNC(N)=O)(CNC(N)=O)c1ccccc1,-11.8% (inactive)
11,C(=C\c1ccccc1)/Cn1nc(-c2ccccc2)nc1-c1cnccn1,-47% (inactive)
12,O=C(CCCC(=O)N/N=C/c1ccc(Cl)cc1)N/N=C\c1ccc(Cl)cc1,-9.9% (inactive)
13,CCCC(O)C(C)N (configuration not stated),-2.9% (inactive)
14,N#CC(C#N)=C(N)/C(C#N)=C/c1ccc2[nH]ccc2c1,-29.2% (inactive)
15,Nc1ccc(OCC(O)CN2CCN(c3ccccc3)CC2)cc1 (configuration not stated),6.65% (inactive)
16,O=COCCO,7.6% (inactive)
17,COc1cccc(C2c3cc4c(cc3OC(N3CCCC3)C2C)OCO4)c1O (configuration not stated),3.3% (inactive)
18,O=c1[nH]cnc2c(C3OC(CO)C(O)C3O)[nH]nc12 (configuration not stated),-15.8% (inactive)
19,Cn1nc(-c2ccccc2)c(C(=O)/C=C/c2ccc(F)cc2)c(N2CCOCC2)c1=O,-54.8% (inactive)
20,O=C1N=C(c2ccccc2)C(c2ccccc2)N1 (configuration not stated),12.9% (inactive)

# Assay: NCI Yeast Anticancer Drug Screen. Data for the cln2 rad14 strain (AID 165);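 further: 0% = growth equal to vehicle treated cultures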
# Conditions: S. cerevisiae cln2 rad14 strain, at 50.0 µM, stronger effect = higher value
# Outline: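 Yeast strain cln2 rad14, bearing defects in cell cycle control and DNA repair, serves as the test system; values reflect growth inhibition compared with vehicle.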
row,Compound,growth inhibition
1,CC(=O)Nc1cc(OC(C)=O)nc2c1CCC2,7.95% (inactive)
2,COc1ccc(/C=C2/SC(=Nc3ccccc3)N(NC(=O)Cc3ccccc3)C2=O)c(OC)c1,-12.8% (inactive)
3,CCOc1c(OC)ccc(/C(C)=N\O)c1OCC,-1.7% (inactive)
4,CCCCCCCSSCCCCCCC,11.9% (inactive)
5,CCc1occc(=O)c1O,1.75% (inactive)
6,CC(=O)Nc1ccc(NC(=O)Nc2cccc(Cl)c2C)cc1,11.7% (inactive)
7,C=C(C)CN(Cc1ccccc1)C1CCCCCCC1,-5.75% (inactive)
8,Nc1ccc(N)c2cc(S(=O)(=O)O)ccc12,6.4% (inactive)
9,O=C(O)c1c(Br)c(Br)c(Br)c(Br)c1C(=O)Nc1cc([N+](=O)[O-])ccc1O,7.9% (inactive)
10,CC(=O)c1ccc2c(c1)-c1ccccc1C(=O)C2=O,-19.8% (inactive)
11,Cc1nc2c(c(-c3ccc(Cl)cc3)n1)Cc1c(ccc3ccccc13)O2,-0.1% (inactive)
12,CC(=O)Nc1ccc2c(c1)Cc1cc(NC(C)=O)c(Cl)cc1-2,7.95% (inactive)
13,C=CC(C)(CCC=C(C)C)OC(C)=O (configuration not stated),1.9% (inactive)
14,C[n+]1cccc(/C=C/c2ccc3cccc(O)c3n2)c1,-2.65% (inactive)
15,CC1CCC(CCBr)CC1 (configuration not stated),-3.15% (inactive)
16,COc1ccc(COc2ccc([N+](=O)[O-])cc2)cc1,-9% (inactive)
17,CN(C)/C=C(/N=C(C#N)C#N)C1OCCO1,-27.1% (inactive)
18,CCCCCCOC(=O)/C=C1/OC(=O)c2ccccc21,-60.5% (inactive)
19,CC1C=CC(C)c2c(-c3ccccc3)oc(-c3ccccc3)c21 (configuration not stated),-2.6% (inactive)
20,CC(C)(C)c1ccc(SCC#CCOc2ccc(Cl)cc2)cc1,-23.6% (inactive)

row,Compound,growth inhibition
1,COc1cc(/C=C/c2ccc([N+](=O)[O-])cc2[N+](=O)[O-])ccc1O,19.1% (inactive)
2,CC12CCC(/C(=N/O)C1=O)C2(C)C (configuration not stated),-74.5% (inactive)
3,O=C(O)c1cc(-c2ccccc2Cl)nc2cc3ccccc3cc12,14.1% (inactive)
4,CCOC(=O)c1ccc(NC(=S)NCc2cccnc2)cc1,4.95% (inactive)
5,Cc1ccc(/C=N/NS(=O)(=O)c2ccc(/C=C3\NC(=O)NC3=O)cc2)cc1,-6.55% (inactive)
6,CC(=Nc1ccc(Cl)c(Cl)c1)c1ccncc1,-31.6% (inactive)
7,CCCCCCCCCCCCCCCCCCCOc1ccc(OCCCCCCCC)cc1,-11.2% (inactive)
8,COc1cc(OC)c2nccc(NCCCN(C)C)c2c1[N+](=O)[O-],21.6% (inactive)
9,CC12CCc3ccccc3C1=NNC(=O)C2 (configuration not stated),-6.45% (inactive)
10,CC(CNC(N)=O)(CNC(N)=O)c1ccccc1,-21.6% (inactive)
11,C(=C\c1ccccc1)/Cn1nc(-c2ccccc2)nc1-c1cnccn1,10.2% (inactive)
12,O=C(CCCC(=O)N/N=C/c1ccc(Cl)cc1)N/N=C\c1ccc(Cl)cc1,-11.6% (inactive)
13,CCCC(O)C(C)N (configuration not stated),-0.2% (inactive)
14,N#CC(C#N)=C(N)/C(C#N)=C/c1ccc2[nH]ccc2c1,-24.9% (inactive)
15,Nc1ccc(OCC(O)CN2CCN(c3ccccc3)CC2)cc1 (configuration not stated),-3.85% (inactive)
16,O=COCCO,-9.85% (inactive)
17,COc1cccc(C2c3cc4c(cc3OC(N3CCCC3)C2C)OCO4)c1O (configuration not stated),-19.8% (inactive)
18,O=c1[nH]cnc2c(C3OC(CO)C(O)C3O)[nH]nc12 (configuration not stated),3.3% (inactive)
19,Cn1nc(-c2ccccc2)c(C(=O)/C=C/c2ccc(F)cc2)c(N2CCOCC2)c1=O,5.9% (inactive)
20,O=C1N=C(c2ccccc2)C(c2ccccc2)N1 (configuration not stated),-3.85% (inactive)
